Bioassay records as filed in PubChem.
CtBP-E1A inh = CtBP/E1A binding inhibition | hit rate 0.49% among 340,000 | AlphaScreen GST-E1A/His-CtBP binding, 1536-well; hits give low values | AID 651724 | activity change, % (concentration not given with the values); in the data active = activity change below about -65%; inconclusive = mostly about -30% to -63%; also: % is scaled to controls: 0 for no effect and ±100 for the full control effect
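Protein mix (5X: 125 nM each GST-E1A, His-CtBP) was incubated with pinned compound 2 h at 37 deg C in dark, in 50 mM Tris pH 8.0 buffer with 300 mM NaCl. Glutathione donor and nickel acceptor beads followed; AlphaScreen signal read after 1 h.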
Six1-Eya2 blk = inhibitors of human Six1/Eya2 interaction. Q15475+O00167. AlphaScreen GST-Six1/His-Eya2 binding, biochemical; hits give low values. AID 651725. hit rate 0.56% among 360,000. activity change, % (concentration not given with the values); in the data active = activity change below about -65%; inconclusive = mostly about -30% to -63%; also: % is scaled to controls: 0 for no effect and ±100 for the full control effect
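Compounds are tested against tagged Six1 and Eya2 proteins bridged by glutathione donor and nickel acceptor beads; after a one-hour incubation at 37 °C without light, AlphaScreen emission is recorded.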
BAZ2B inh = inhibitors of human BAZ2B bromodomain. Q9UIF8. AlphaScreen BAZ2B-H3K14Ac peptide displacement. Potency, µM (top dose mostly 114 µM), for the others: at the highest dose activity change, negative = inhibition, actives largely listed as inhibitors. hit rate 4.4% among 360,000. AID 504333; also: potency is read from the fitted curve at half-maximal effect; % is scaled to controls: 0 for no effect and ±100 for the full control effect; nearly all actives have a fitted effect of over 60% in size
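AlphaScreen displacement: compounds (up to 110uM) incubated 30 min at room temperature with a preformed 50 nM BAZ2B/50 nM biotinylated H3K14Ac peptide complex in PBS pH 7.4 with Tween-20. Donor and acceptor beads at 10 ug/mL final added, 20 min light-protected before reading.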
JMJD2A Tudor inh = JMJD2A Tudor domain (human) inhibition; O75164; AlphaScreen JMJD2A-Tudor / H3K4me3 peptide binding; Potency, µM (doses to about 114 µM), without a hit: at the top dose activity change, negative = inhibition, actives largely listed as inhibitors; hit rate 4.4% among 390,000; AID 504339; also: potency is read from the fitted curve at half-maximal effect; % is scaled to controls: 0 for no effect and ±100 for the full control effect; nearly all actives have a fitted effect of over 50% in size
HP1b binding inh = HP1-beta chromodomain-methylated histone interaction inhibition; AlphaScreen HP1-beta / biotin-H3K9me3 peptide binding; Potency, µM (doses to about 114 µM), without a hit: at the top dose activity change, negative = inhibition, actives largely listed as inhibitors; hit rate 0.56% among 390,000; also: potency is read from the fitted curve at half-maximal effect; nearly all actives have a fitted effect of over 70% in size
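Compound inhibition of the preformed complex between 50 nM HP1-beta and 50 nM biotinylated H3K9me3 peptide was read by AlphaScreen. Buffer was PBS pH 7.4 with 0.01% Tween-20. Incubations ran 30 min at room temperature, with 10 ug/mL donor/acceptor beads.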
G9a inh = inhibitors of human histone lysine methyltransferase G9a | Q96KQ7 | G9a H3K9 monomethylation, AlphaScreen, 2 h | Potency, µM (titrated, usually from 102 µM), for inactives: at the highest dose activity, negative = inhibition, actives largely listed as inhibitors | hit rate 8.8% among 350,000; also: potency is read from the fitted curve at half-maximal effect; % is scaled to controls: 0 for no effect and ±100 for the full control effect; nearly all actives have a fitted effect of over 75% in size
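G9a (20 nM) was preincubated 15 min with compound, then reacted 2 h at room temperature with 500 nM biotin-H3K9 peptide and 20 µM SAM. Monomethyl-H3K9 detected by AlphaScreen using anti-H3K9me1 antibody.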
Starred values were filed as active, the others as inactive; ? = inconclusive; / = no result given; [ ] = remark or other dose. Only some compounds are listed: those with a hit (about 10% of all), similar ones and a draw of the others. Unless noted, calls follow the shape of the dose curve; as a rule, active = well fitted inhibition curve with a large enough effect; inconclusive = small, poorly fitted or top-dose-only effect; inactive = no such curve, though single readings can be large or run the other way.

SMILES	CtBP-E1A inh	Six1-Eya2 blk	BAZ2B inh	JMJD2A Tudor inh	HP1b binding inh	G9a inh
Cc1c(Cl)cccc1NC(=O)CCN1C(=O)NC(C)(C)C1=O	11	-3	-5%	2%	49%	50µM*
O=C(O)C1CCN(Cc2oc(CO)cc(=O)c2O)C1 (centres undefined)	0	3	/	?	20%	/
O=Nc1c(O)n(Cc2cccc(Cl)c2)c2ccccc12	-1	-5	-31%	-27%	-4%	/
CCCCOc1ccc(C2=NC(c3cccs3)=Nc3ccc(CC)cc3N2)cc1	/	/	?	?	-12%	?
C=CCc1ccccc1OCC(O)CN1CCN(c2ccc(OC)cc2)CC1 (centres undefined)	-27	?	50µM*	18µM*	?	?
CCn1c(-c2nn(C)c(C)c2Cl)n[nH]c1=S	-1	0	0%	?	38%	2.2µM*
O=C(O)c1ccc2ncsc2c1	4	0	20µM*	20µM*	-23%	?
CCc1ccc(NC(=O)CC2C(=O)N(c3ccc(OC)cc3)C(=O)N2Cc2cccs2)cc1 (centres undefined)	/	/	-12%	-7%	15%	-3%[59 µM]
CC(C)(C)c1ccc(NNC(=O)C2CCC2)cc1	8	3	-2%	-6%	43%	14µM*
CC(/C=N/N1CCN(c2ccc(C)cc2)CC1)=C\c1ccccc1	-2	-3	-10%	-25%	1%	2%[59 µM]
Cc1ccc(NC(=S)NNC(=S)NC2CCCCC2)cc1	-3	-6	-14%	?	-14%	?
CC1(C)Cc2c(C#N)c(SCc3ccccc3)nc(N3CCOCC3)c2CO1	-4	2	3%	-8%	20%	-32%[0.0925 µM]
COc1nccnc1NS(=O)(=O)c1ccc(NC(=S)NC(=O)c2cccc(F)c2)cc1	-6	-7	?	?	-29%	?
CNC(=O)c1c(N)sc2c1CCCCC2	/	/	-10%	/	/	10µM*
CCCCN(C)C(=O)C1CCN(CCCc2ccccc2)CC1	-1	5	56µM*	8.9µM*	?	?
O=C(Nc1nnc(SCCN2CCOCC2)s1)C1CC(=O)N(c2ccc(F)cc2)C1 (centres undefined)	-5	-2	-30%	-24%	23%	45µM*
O=C(Nc1cccc2cccnc12)c1ccc(-c2cccc(Cl)c2)o1	/	/	-17%	-8%	31%	1%[59 µM]
COc1cc(NC(=O)CN(C)C2CCCCC2)c(C)cc1[N+](=O)[O-]	-2	-3	-11%	?	-10%	-6%
CCOCCSc1c(C)cnc2c1c(=O)n(C)c(=O)n2C	/	/	-3%	-15%	13%	13µM*
